Screening data: PubChem, Pan Lab, Icahn School of Medicine at Mount Sinai
Many of the other results were omitted from the sample, so hits are more common in it than they were.
RBX1-CUL1 inh – inhibitors of human ROC1-CUL1 ubiquitin ligase activity | 140,000 compounds, 0.6% hits | E3 ubiquitin-protein ligase RBX1 (Homo sapiens) + Cullin-1 (Homo sapiens), P62877+Q13616 | inhibition, % at 10 µM | in vitro K48 di-Ub FRET, acceptor:donor ratio, 45 min; in the data active means inhibition above about 25%
Of the large screens only hits and unclear results are named; the others gave an inactive call.

CC(C)C(NS(=O)(=O)c1ccccc1)C(=O)NN (centres undefined)	none
CC1=C(C#N)C(=O)N(C)C(=O)/C1=C\c1ccc(-c2ccc(C(=O)OC(C)C)cc2)o1	none
Cc1cccc(OC(=O)C2CCCC2)c1	none
COc1cccc(C=Nc2ccc(C(N)=O)cc2)c1O	none
Cc1ccc(S(=O)(=O)N=NC2CCSCC2)cc1	none
C=CCN1C(=O)/C(=C/c2ccc(Cl)cc2Cl)NC1=S	none
C=CCOc1cccc(C2Nc3ccccc3-c3nnc(SCC)nc3O2)c1 (centres undefined)	none
COc1ccc(-n2nc3cc(C)c(NC(=O)c4sc5ccccc5c4Cl)cc3n2)cc1	none
CN1C(=O)C(Cc2ccc(Br)s2)=NC1=S	none
CN1C(=O)CC(CC(=O)N2CCC(c3ccncc3)CC2)(c2ccc(-c3ccccc3)cc2)C1=O (centres undefined)	none
CCCC1CCc2c(sc(NC(=O)c3cc(C)on3)c2C(N)=O)C1 (centres undefined)	none
CN(c1ccccc1Cl)S(=O)(=O)c1ccccc1	none
CCOC(=O)C1(Cc2cccc(Cl)c2)CCCN(C(=O)c2ccncc2)C1 (centres undefined)	none
COc1ccc(N2C(=O)/C(=C/c3cc(C)n(-c4ccc(Oc5ccc([N+](=O)[O-])cn5)cc4)c3C)C(=O)NC2=S)c(OC)c1	none
O=C(Oc1ccc(OC(=O)c2ccco2)c(S(=O)(=O)c2cc(Cl)ccc2Cl)c1)c1ccco1	none
CN(CCC(O)c1ccccc1)c1nncc(-c2ccc(F)cc2)n1 (centres undefined)	none
Cc1ccccc1N=C/C=C1\N(C)c2ccccc2C1(C)C	none
CCC(=O)N(C)C(Cc1ccc(F)cc1F)C1CCN(C(=O)C2CC(=O)c3ccccc32)CC1 (centres undefined)	none
CCC1CCCCN1C(=O)c1cc(C)ccc1OC1CCN(Cc2ccncc2)CC1 (centres undefined)	none
CC(C)(C)c1ccc(N)c([N+](=O)[O-])c1	none
CCOC(=O)C1=C(c2ccccc2)N=c2s/c(=C\c3ccc(N(CC)CC)cc3O)c(=O)n2C1c1ccc(SC)cc1 (centres undefined)	RBX1-CUL1 inh 47.2
CCC(CC)c1nn2c(N)c(C=C3C=CC(=O)C(OC)=C3)c(=O)nc2s1	none
Cc1ccc(-c2ccc(/C=C3/SC(=S)NC3=O)o2)c(Br)c1	RBX1-CUL1 inh 96
CCCCCCOc1ccc(/C(CCCCC/C(=N\O)c2ccc(OCCCCCC)cc2)=N\O)cc1	none
O=C(CSc1nc2ccccc2c(=O)[nH]1)c1ccc(Cl)cc1	none
COC(=O)CCC(=O)N1CCC(C2CCN(CCc3ccccc3)C2)CC1 (centres undefined)	none
O=C(O)CN1C(=O)c2c(Br)c(Br)c(Br)c(Br)c2C1=O	none
Cc1[nH][nH]c(=O)c1C(c1c(C)[nH][nH]c1=O)c1cn(Cc2cccc3ccccc23)c2ccccc12	RBX1-CUL1 inh 39
COc1cccc(/C=N/Nc2nncc(-c3ccccc3)n2)c1	none
Cc1cnc(N2CCOCC2)nc1	none
CCCCN(CCCC)c1nc(Nc2ccc(OC(F)(F)Cl)cc2)nc(OCC)n1	none
CN=c1sc(-c2ccc(F)cc2)c(C)n1Cc1ccccc1	none
O=C1/C(=C/c2ccc(O)cc2)CS(=O)(=O)c2ccccc21	none
O=C(O)c1ccccc1SCCSc1nc2ccccc2o1	RBX1-CUL1 inh 34
O=C(CN1C(=O)S/C(=C\c2cc(Cl)cc(Br)c2O)C1=O)Nc1ccccc1F	RBX1-CUL1 inh 26
Cc1ccc(N2C(=O)/C(=C/c3ccc(-c4ccc(C(=O)O)cc4)o3)C(=O)N(c3ccccc3)C2=S)cc1C	none
Cn1c(CN2CCCCC2)nc2ccccc21	none
O=C(Cc1cccs1)Nc1ccc(Cc2cccc(NC(=O)Cc3cccs3)c2C(=O)O)cc1C(=O)O	RBX1-CUL1 inh 27
C=CCn1c(SCC(=O)Nc2cccc(C(F)(F)F)c2)nc2scc(-c3ccco3)c2c1=O	RBX1-CUL1 inh 34
COc1ccc2c(c1)Cc1sc(NC(=O)c3ccccc3C)nc1-2	RBX1-CUL1 inh 32
NS(=O)(=O)c1ccc(NCc2ccccc2OCc2ccccc2F)cc1	none
CCn1c(O)c(C=C2C(C)=Nc3ccccc32)c(=O)[nH]c1=S	none
O=C(O)c1cc2ccoc2cc(C(=O)O)c1=O	RBX1-CUL1 inh 99.9
Oc1ccc(NCc2cc(Cl)ccc2OCc2ccccc2F)cc1	RBX1-CUL1 inh 30
CCOC(=O)c1c(C)sc(-c2c(-c3cc(C)ccc3C)[nH]c3c2c(=O)[nH]c(=O)n3C)c1O	RBX1-CUL1 inh 49
O=C1NC(=S)S/C1=C/C=C/c1ccccc1Cl	none
CCCCOc1ccc(C(=O)NC(=S)Nc2ccc(N3CCN(C)CC3)cc2)cc1	none
Cc1ccc2nc3sc(C(=O)Nc4ccccc4[N+](=O)[O-])c(N)c3cc2c1	none
CN1C(=O)C(ON2C(=O)c3ccccc3C2=O)N(c2ccc(Br)cc2)C1=O (centres undefined)	none
O=C(CSc1nc2ccccc2c(=O)[nH]1)c1ccc(O)c(O)c1	RBX1-CUL1 inh 103
COc1ccc(C2C(C#N)C(=N)SC(=N)C2C#N)cc1OC (centres undefined)	none
CC(C)N1C(=O)/C(=C/c2ccc3c(c2)OCO3)C(=O)N(Cc2ccco2)C1=O	RBX1-CUL1 inh 102
CC1=Nc2nc(NS(=O)(=O)c3ccc(C)cc3)nn2C(c2ccc(Cl)cc2)C1 (centres undefined)	none
O=C1CC(C(=O)NCCC2=CCCCC2)Cc2nc(NC(=O)c3c(F)cccc3Cl)sc21 (centres undefined)	none
CCOc1cc2c(cc1/C=C1/SC(=Nc3cc(Cl)ccc3C)NC1=O)OCO2	none
Cc1cc(/C=C2\SC(=Nc3ccccc3)NC2=O)c(C)n1-c1cc(C(=O)O)cc(C(=O)O)c1	RBX1-CUL1 inh 69
O=C(NCc1ccc(-n2cccn2)cc1)c1ccc(COc2ccc(Br)cc2)cc1	none
N#CC1C(=N)Oc2n[nH]c(-c3ccccc3)c2C1c1ccccc1F (centres undefined)	none
Cc1ccc2nsnc2c1S(=O)(=O)Nc1ccccc1Br	none
O=C1c2ccccc2C(=O)c2c1nnn2Cc1ccc(F)cc1	none
CCN1CCN(CC(=O)Nc2cc(C(F)(F)F)ccc2Cl)CC1	none
CCOc1cc(/C=C2\C(=O)NN(c3ccccc3)C2=O)cc(Cl)c1OCc1cccc(C)c1	RBX1-CUL1 inh 37.9
COCC1CCCN(C(=O)c2ccc(N3CCC(OC)CC3)nc2)C1 (centres undefined)	none
CCOC(=O)C1=C(c2ccccc2)N=c2s/c(=C/c3ccccc3O)c(=O)n2C1c1ccc2c(c1)OCO2 (centres undefined)	none
O=C1NN(c2ccc(Br)cc2)C(=O)/C1=C\c1ccc(F)cc1	RBX1-CUL1 inh 86
COC(=O)c1c(C)sc(-c2c(-c3ccc(OC)c(F)c3)[nH]c3c2c(=O)n(C)c(=O)n3C)c1O	none
CC(C)CCNC(=O)/C=C/c1ccc(Cl)c(Cl)c1	none
CC(=O)NCCNC(=O)Cc1c2c(n(CC(C)C)c1C)CC(C)(C)CC2=O	none
Cc1ccc(C)c(-c2[nH]c3c(c2-c2c(-n4cccc4)n(C)c(=O)n(C)c2=O)c(=O)n(C)c(=O)n3C)c1	none
COC(=O)c1cc(Br)cc(O)c1O	RBX1-CUL1 inh 83
COc1ccc(N)c2c(=O)ccoc12	none
Cc1ccc(-c2ccccc2)n1-c1ccc(Cl)c(C(=O)O)c1	none
C1=C(c2ccc(-c3ccccc3)cc2)N2C(=NN=C(c3ccccc3)C2c2ccccc2)S1 (centres undefined)	none
CC(C)(O)C#Cc1cccc(C(=O)NCCN2Cc3ccccc3OC(c3ccsc3)C2)c1 (centres undefined)	none
FC(F)Oc1ccccc1CNC1COc2ccccc2C1 (centres undefined)	none
Fc1ccc(-c2n[nH]c(=S)n2-c2ccccc2)cc1	RBX1-CUL1 inh 36
Cc1ccc(C(=O)Nc2ccc(F)cc2)cc1S(=O)(=O)N1CCOCC1	none
